According to PubChem BioAssay:

These compounds were tested against Fibroblast growth factor 10 (Homo sapiens) (UniProt O15520) (assay: FGF10 binders on small-molecule microarrays, primary screen, biochemical, small-molecule microarray, 635 nm fluorescence (AID 1102)). Conditions: FGF10 binding, fluorescence 635 nm, higher = more signal.
Fibroblast growth factor 10 (Homo sapiens), sequence (O15520 whole entry, looked up): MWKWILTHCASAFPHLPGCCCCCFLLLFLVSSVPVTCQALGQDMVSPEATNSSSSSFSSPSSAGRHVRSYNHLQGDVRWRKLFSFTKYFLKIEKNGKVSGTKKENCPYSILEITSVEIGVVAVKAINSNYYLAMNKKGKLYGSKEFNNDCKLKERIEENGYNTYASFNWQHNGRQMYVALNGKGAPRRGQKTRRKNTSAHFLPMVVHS
`NC(=O)[C@@H]1[C@H]2C(=O)O[C@H](c3ccccc3)[C@H](c3ccccc3)N2[C@H](c2ccc(O)cc2)[C@@]12C(=O)Nc1ccc(C#CC3(O)CCCCCC3)cc12` was tested, and the composite z-score was -0.177.
For `COc1cc2c(cc1O)C(C1CC1)N(Cc1cc3c(cc1Br)OCO3)CC2` (centres undefined), the composite z-score was -1.02.
`CCCCCC1=C2CNC(CCC)(C(=O)OC)C=C2C(C)C1=O` (centres undefined) gave a composite z-score of 0.439.
`COc1ccc(C(O)C2C=CC3C(=O)NC(=O)C3N2Nc2ccccn2)c2ccccc12` (centres undefined) gave a composite z-score of 0.392.
`COC(=O)C(CC#Cc1ccc2c(c1)[C@]1(C(=O)N2)[C@H](C(=O)O)[C@H]2C(=O)O[C@H](c3ccccc3)[C@H](c3ccccc3)N2[C@@H]1c1ccc(O)cc1)C(=O)OC` was tested, and the composite z-score was 0.284.
With `CC1(C)[C@@H]2CC(C(O)C3C=CC4C(=O)N(c5ccccc5)C(=O)C4N3Nc3ccccc3)=C[C@H]1C2` (some centres undefined) the composite z-score was 0.104.
In the case of `COc1ccc([Si](C)(C)[C@H]2[C@H](CCn3cc([C@H](O)c4ccccc4)nn3)O[C@@]3(C(=O)N(Cc4cccc(N5CCOC5=O)c4)c4ccccc43)[C@@H]2C)cc1`, the composite z-score is reported as 0.339.
In the case of `COc1cc2c(cc1O)C=[N+](Cc1cccc(OC(F)(F)F)c1)CC2`, the composite z-score is reported as -0.0931.
Work on `COC(=O)[C@@]1(Cc2ccc(OC)cc2)[C@H]2c3cc(C(=O)N(C)C)n(CCN4CNCC4=O)c3C[C@H]2CN1C(=O)c1ccccc1` yielded a composite z-score of -0.33.

The compounds below were run on glycogen synthase kinase-3 (GSK3A per assay name; protocol says GSK3B) (assay: GSK3 binders on small-molecule microarrays, primary screen, biochemical, small-molecule microarray, 635 nm fluorescence, GSK3A (AID 1103; further: the record names both GSK3A and GSK3B)). Conditions: small-molecule microarray binding, fluorescence 635 nm; higher = more signal.
`CCOC(=O)C1=CCC(c2ccc(C)cc2)N(S(=O)(=O)c2ccc(C)cc2)C1` (centres undefined) showed a composite z-score of 0.301.
`CN(C)CCCNC(=O)[C@@]1(c2ccc([N+](=O)[O-])cc2)CC(=O)N(C2CCCCC2)[C@@H]1c1ccc(CO)cc1` gave a composite z-score of -0.148.
In the case of `CC(=O)N1Cc2ccccc2C[C@@]2(COC(c3ccc(OCCCO)cc3)=N2)C1=O`, the composite z-score is reported as 1.32.
In the case of `COCCOC(=O)N1C(=O)[C@@]2(c3cc(C#CC4=CCCCC4)ccc31)[C@H](C(=O)Nc1nc3ccccc3s1)[C@H]1C(=O)O[C@H](c3ccccc3)[C@H](c3ccccc3)N1[C@@H]2c1ccc(OCCO)cc1`, the composite z-score is reported as 1.21.
With `C=CC[C@]1(C(=O)N2CCCCC2)N=C(c2ccc(OCCCO)cc2)O[C@H]1c1ccccc1` the composite z-score was 1.3.
Work on `O=C1NCC(=O)N2[C@@H]1C[C@@H](C(=O)O)[C@H]2c1cccc(OCCO)c1` yielded a composite z-score of 1.38.
In the case of `O=C1O[C@H](c2ccccc2)[C@H](c2ccccc2)N2[C@H]1[C@@H](C(=O)O)[C@]1(C(=O)Nc3ccc(C#CCCO)cc31)[C@H]2c1ccc(O)cc1`, the composite z-score is reported as -0.222.
Compound `C=CCOC(=O)[C@H]1[C@@H]2C(=O)O[C@@H](c3ccccc3)[C@@H](c3ccccc3)N2[C@@H](c2ccc(OCCOC(=O)[C@@H]3C[C@@H]4C(=O)N[C@@H](CCCCN(C)C)C(=O)N4[C@@H]3c3ccc(O)cc3)cc2)[C@]12C(=O)Nc1ccc(I)cc12` has a composite z-score of 1.32.
For `CC(C)(C)OC(=O)CC[C@]12N=C(c3ccc(OCCCO)cc3)O[C@H]1c1ccccc1N(CCS(=O)(=O)c1ccccc1)C2=O`, the composite z-score was 1.23.
Work on `CN(C)C(=O)[C@@]1(Cc2ccccc2CN=[N+]=[N-])N=C(c2ccc(OCCCO)cc2)O[C@H]1c1ccccc1` yielded a composite z-score of 0.585.
`COc1cc2c(cc1OC)CN(C(=O)[C@H]1[C@@H]3C(=O)O[C@@H](c4ccccc4)[C@@H](c4ccccc4)N3[C@@H](c3ccc(O)cc3)[C@]13C(=O)Nc1ccc(C#CC4=CCCCC4)cc13)CC2` was tested, and the composite z-score was 1.29.
For `CN1C(=O)C2C=CC(C(O)c3cc(C(F)(F)F)cc(C(F)(F)F)c3)N(N3CCCCC3)C2C1=O` (centres undefined), the composite z-score was -0.0883.
`COCC(=C=CC[C@H](O)c1ccccc1OCCO)C[C@H](O)c1cc(Cl)cc(Cl)c1O` showed a composite z-score of 0.702.
`CCCN1C(=O)[C@]2(CCS(=O)(=O)c3ccccc3)N=C(c3ccc(OCCCO)cc3)O[C@@H]2c2ccccc21` showed a composite z-score of 1.32.
Compound `COc1cc2c(cc1OC)CN(C(=O)[C@H]1[C@@H]3C(=O)O[C@@H](c4ccccc4)[C@@H](c4ccccc4)N3[C@@H](c3ccc(O)cc3)[C@]13C(=O)Nc1ccc(C#CCNC(N)=O)cc13)CC2` has a composite z-score of -0.294.
With `CN(C)CCCNC(=O)[C@@]1(C)c2ccccc2C(=O)N(Cc2cc(F)cc(C(F)(F)F)c2)[C@H]1c1ccc(CO)cc1` the composite z-score was -0.465.
`O=C1C2C=CC(C(O)C3CCCCC3)N(Nc3ccc([N+](=O)[O-])cc3)C2C(=O)N1c1ccccc1` (centres undefined) showed a composite z-score of 1.31.
`O=C1OCCC/C=C\[C@H]2OC34C=CCN(c5ccc6ccccc6c5)C(=O)[C@H]3N(CCCCCCO)C(=O)[C@@H]4C12` (some centres undefined) was tested, and the composite z-score was -0.525.
In the case of `COCCOC(=O)N1C(=O)[C@@]2(c3cc(C#CCNC(N)=O)ccc31)[C@H](C(=O)NC[C@H](O)c1ccccc1)[C@H]1C(=O)O[C@H](c3ccccc3)[C@H](c3ccccc3)N1[C@@H]2c1ccccc1OCCO`, the composite z-score is reported as 0.628.
`CC(C)(C)OC(=O)CC[C@@]12N=C(c3ccc(OCCCO)cc3)O[C@@H]1c1ccccc1N(CCS(=O)(=O)c1ccccc1)C2=O` gave a composite z-score of 0.323.
`COC(=O)[C@@]1(Cc2ccc(F)cc2)[C@H]2c3cc(C(=O)N4CCCC4)n(Cc4cc(C)n(C)n4)c3C[C@H]2CN1C(=O)c1ccccc1` showed a composite z-score of 0.775.
For `COC(=O)c1c(CC[C@@H](CO)NC(=O)N2CCC[C@H]2Cn2cc(-c3ccccn3)nn2)oc(C(C)=O)c1C(=O)OC`, the composite z-score was 0.209.
`CCOC(=O)[C@H]1CC=C2CC1C(=O)N1CCC[C@@H]1[C@@H]2O[Si](C)(C)C(C)(C)C` (some centres undefined) showed a composite z-score of -1.22.
With `C=CCC(OC(C)=O)[C@@H]1[C@@H](N(Cc2ccc(-c3ccccc3)cc2)C(=O)Cc2ccc(F)cc2)c2cc(OCCCO)ccc2N1C(=O)c1ccc(-c2ccccc2)cc1` (some centres undefined) the composite z-score was -1.02.
Work on `CCOC(=O)C[C@H]1[C@H](OC(=O)Cc2ccc3c(c2)OCO3)[C@@H](NC(=O)c2ccc(-c3ccccc3)cc2)c2cc(OCCCO)ccc2N1C(=O)c1ccc2ccccc2n1` yielded a composite z-score of 0.28.
`COCCCNC(=O)[C@@]1(Cc2ccccc2)N=C(c2ccc(OCCCO)cc2)O[C@H]1c1ccccc1` was tested, and the composite z-score was 1.02.
`NC(=O)[C@@H]1[C@H]2C(=O)O[C@H](c3ccccc3)[C@H](c3ccccc3)N2[C@H](c2ccc(O)cc2)[C@@]12C(=O)Nc1ccc(C#CC3(O)CCCCCC3)cc12` gave a composite z-score of -1.05.
Compound `COc1cc2c(cc1O)C(C1CC1)N(Cc1cc3c(cc1Br)OCO3)CC2` (centres undefined) has a composite z-score of -1.26.
`CCCCCC1=C2CNC(CCC)(C(=O)OC)C=C2C(C)C1=O` (centres undefined) was tested, and the composite z-score was -0.111.
With `COc1ccc(C(O)C2C=CC3C(=O)NC(=O)C3N2Nc2ccccn2)c2ccccc12` (centres undefined) the composite z-score was -0.39.
In the case of `COC(=O)C(CC#Cc1ccc2c(c1)[C@]1(C(=O)N2)[C@H](C(=O)O)[C@H]2C(=O)O[C@H](c3ccccc3)[C@H](c3ccccc3)N2[C@@H]1c1ccc(O)cc1)C(=O)OC`, the composite z-score is reported as -0.266.
`CC1(C)[C@@H]2CC(C(O)C3C=CC4C(=O)N(c5ccccc5)C(=O)C4N3Nc3ccccc3)=C[C@H]1C2` (some centres undefined) was tested, and the composite z-score was 0.33.
With `COc1ccc([Si](C)(C)[C@H]2[C@H](CCn3cc([C@H](O)c4ccccc4)nn3)O[C@@]3(C(=O)N(Cc4cccc(N5CCOC5=O)c4)c4ccccc43)[C@@H]2C)cc1` the composite z-score was 0.709.
In the case of `COc1cc2c(cc1O)C=[N+](Cc1cccc(OC(F)(F)F)c1)CC2`, the composite z-score is reported as -0.104.
For `COC(=O)[C@@]1(Cc2ccc(OC)cc2)[C@H]2c3cc(C(=O)N(C)C)n(CCN4CNCC4=O)c3C[C@H]2CN1C(=O)c1ccccc1`, the composite z-score was -0.638.
